Assay results: PubChem BioAssay AID463173 (ICCB-Longwood Screening Facility, Harvard Medical School, 2010)
Hit rate of the full screen: of about 52,000 compounds, about 4,300 (8.3%) were called active. The full list was thinned out, with actives kept by preference. Unmarked numbers belong to inactive results. No stated cut-off is given here; in the data, active means survival mostly below about 52% (no sharp cut-off); inactive means mostly above about 56%.

tested on: DeltatarO mutant; assay: S. aureus survival, RN4220 and DeltatarO strains – OD600, teichoic acid synthesis inhibitors, primary screen (AID 463173); conditions: S. aureus RN4220 wild type/DeltatarO growth, OD600, 18 h, hits give low values, screened at 18.75 µg/mL (by protocol)

SMILES | survival
Cc1ccc2nc(-c3ccc(NC(=O)COc4ccc(Cl)c(C)c4)cc3)sc2c1 | 74%
CSc1oc(-c2cccs2)nc1S(=O)(=O)c1ccc(Br)cc1 | 56%
COc1ccc(Br)cc1CNC(=O)CCSCc1ccc(Cl)cc1 | 73%
CC(C)c1ccc(C2N=C(N)Nc3nc4ccccc4n32)cc1 (stereo unspecified) | 101%
Cc1ccc(C)c(N2CCN(C(c3ccccc3)c3nnc(-c4ccccc4F)o3)CC2)c1 (stereo unspecified) | 61%
CC1=C(C(=O)NCc2cccc(F)c2)C2(CCCCC2)OC1=O | 37% (active)
CC1=C(C(=O)NCc2ccccc2C)C2(CCCCCC2)OC1=O | 78%
Cc1ccc(NC(=O)c2oc3ccccc3c2NC(=O)C2CCCCC2)cc1 | 2% (active)
O=C1Nc2ccccc2Oc2cc(Oc3ccccc3)ccc21 | 33% (active)
Cc1ccc(NC(=O)N2CC3CCCN3c3ccccc32)cc1C (stereo unspecified) | -4% (active)
COC(=O)c1c(NC(=O)/C=C/c2ccc(OC)c(OC)c2)sc2c1CCC2 | 51%
COc1ccc2[nH]c(=O)c(CN(Cc3ccco3)C(=S)NCc3ccco3)cc2c1 | 65% (active)
Cc1nc2ccccc2n1C(C)c1ccccc1 (stereo unspecified) | 77%
COc1cccc2cc(C(=O)NCCc3c(C)[nH]c4ccc(Br)cc34)c(=O)oc12 | 121%
CCOC(=O)c1c(-c2ccccc2)oc2cc(Br)c(OCC(N)=O)cc12 | 79%
COc1cccc(Nc2sc(C(=O)c3ccc(Cl)cc3)c(N)c2C(=O)NCc2ccc(C)cc2)c1 | 95%
COc1ccc(OC)c(NC(=O)Cn2c(CCC(=O)O)ccc2-c2ccccc2)c1 | 103%
CC(=O)c1cccc(NC(=O)Cc2noc3ccccc23)c1 | 49%
Cc1ccc(-c2cc(C(=O)N3CCN(S(=O)(=O)c4ccc(Br)s4)CC3)[nH]n2)cc1C | 83%
O=C(CSc1nnc(-c2ccccc2)o1)N1CCCc2ccccc21 | 80%
COc1ccc(-c2nc3scc(CCNS(=O)(=O)c4cccs4)n3n2)cc1 | 6% (active)
Cc1nnc(NC(=O)c2ccccc2)s1 | 71%
CCn1c(SCc2ccccc2C)nc(=O)c2c(C(=O)OC)cc(C3CC3)nc21 | 71%

SMILES | survival
CCN(CCCNC(=O)c1cc2c(=O)n(CC)c3ccccc3c2s1)c1cccc(C)c1 | 42% (active)
Cc1nnc(SCC#N)n1C | 92%
CC1CCCN(c2nc3c(-c4ccc(Cl)cc4)nnn3c3ccccc23)C1 (stereo unspecified) | 87%
COc1ccccc1C(O)(C(=O)NNc1cccc(Br)n1)c1ccccc1OC | 73%
CC(=O)N1CCc2cc(Br)cc(S(=O)(=O)CCC(=O)N3CCN(c4ccccc4Cl)CC3)c21 | 61%
COc1cccc(C2C=C(c3ccc(C)cc3)Nc3c(C(=O)Nc4ccc(F)cc4)cnn32)c1OC (stereo unspecified) | 0% (active)
O=C(NC1CCCC1)c1ccc2c(c1)OCO2 | 69%
COc1ccc(-c2nc3ccccc3s2)cc1NC(=O)c1cc2ccccc2o1 | 38% (active)
CCOc1ccc(-n2c(=O)c3c4c(sc3n(Cc3cc(=O)n5cc(Cl)ccc5n3)c2=O)CCC4)cc1 | 64% (active)
CCS(=O)(=O)N1CCc2cc(C(=O)Nc3ccc(C)c(Cl)c3)ccc21 | 98%
Cn1c(=O)c(=O)n(C)c2cc(S(=O)(=O)CCC(=O)Nc3cccc(C(F)(F)F)c3)ccc21 | 80%
Cc1ccc(CN2C(=O)C(=O)c3cc(Br)cc(C)c32)cc1 | 31% (active)
Cn1c(CNc2nc(-c3ccccc3)cs2)nnc1SCC(=O)OC1CCCCC1 | 73%
O=C(CNS(=O)(=O)c1ccc(Cl)cc1)NC1CCCC1 | 67% (active)
Cc1ccc(C)c(N2CCN(C3(c4ccccc4)C(=O)c4ccccc4C3=O)CC2)c1 | 98%
CC(Oc1ccccc1F)C(=O)NCC1(N2CCOCC2)CCCCC1 (stereo unspecified) | 61%
Cc1ccccc1CN1C(=O)c2ccccc2S(=O)c2ccc(C(=O)NCc3ccco3)cc21 (stereo unspecified) | 71%
Fc1ccccc1Oc1ncnc2c1oc1ccccc12 | 37% (active)
CN(C)CCNC(=O)C(=O)NCC(c1cccnc1)N1CCN(c2ccccc2)CC1 (stereo unspecified) | 54% (active)
Cc1ccc(-n2nc(C)c3c(C)cc(=O)n(CC(=O)N4CCCc5ccccc54)c32)cc1 | 80%
O=C(NCc1ccccc1)C1CCN(C(=O)NCc2ccccc2)CC1 | 90%
CCOc1ccc(S(=O)(=O)N2CCC(N3CCN(Cc4ccc(C)cc4)C(=O)C3=O)CC2)cc1 | 77%
COc1cccc(NC(=O)CSc2nnc(NC(=O)NC3CCCCC3)s2)c1 | 75%

SMILES | survival
c1ccc(-c2cnnn2-c2ccccc2)cc1 | 87%
Cc1cn2c(=O)cc(COc3ccc(Cl)cc3)nc2s1 | 53%
CCn1c(CN2CCC(C)CC2)nc2cc(NC(=O)c3ccc([N+](=O)[O-])cc3)ccc21 | 86%
CCN(c1cc(C)cc(C)c1)S(=O)(=O)c1nnc(NC(=O)c2ccccc2C)s1 | 49%
Cc1cccc(NC(=O)C(=O)NCC(c2cccnc2)N2CCc3ccccc3C2)c1C (stereo unspecified) | 86%
COc1ccccc1NC(=O)Cn1c(=O)n(-c2ccc(C)cc2)c(=O)c2ccc(C(=O)NCc3ccco3)cc21 | 79%
Cc1cccc(C)c1-n1ncc(C(=O)N2CCN(c3ncccn3)CC2)c1C1CCN(C(=O)OC(C)(C)C)CC1 | 95%
CC(C)(C)C1CCc2c(sc(NC(=O)c3cccc(Cl)c3)c2C(N)=O)C1 (stereo unspecified) | 70%
CCOc1ccc(NS(=O)(=O)c2ccc(-c3cc(C)no3)s2)cc1 | 87%
COC(=O)c1c(C)sc(-c2c(-c3ccc(OC)c(F)c3)[nH]c3c2c(=O)n(C)c(=O)n3C)c1O | 120%
O=C(Nc1ccc(O)cc1)c1cccc(S(=O)(=O)N2CCOCC2)c1 | 77%
Cc1ccc(NC(=O)CSc2nc3n[nH]c(C)c3c(=N)n2-c2cccc(C)c2)cc1 | -5% (active)
NC(=O)c1cc(S(=O)(=O)NCC2CCC(C(=O)Nc3ccc(Cl)cc3)CC2)cs1 (stereo unspecified) | 66%
CCC(C)NC(=O)Cn1ccc2cc(S(=O)(=O)N3CCCCCC3)ccc21 (stereo unspecified) | 118%
CC(=O)Nc1ccc(S(=O)(=O)N2CCC(c3ccncc3)CC2)cc1 | -5% (active)
Cc1ccc(C(=O)c2cn(CC(=O)Nc3ccc(C)cc3Cl)c3nc(C)ccc3c2=O)cc1 | 99%
CCOc1ccc(CCNC(=O)c2ccc(C)c(-n3c(C)nc4cccnc43)c2)cc1OCC | 101%
O=C1CCCc2c1cc(C(=O)N1CCOCC1)c(=O)n2-c1ccccc1 | 69%
O=C(c1cccc(C(F)(F)F)c1)C1CCN(C(=O)N2CCOCC2)CC1 | 103%
COc1cc2c(cc1NC(=O)COc1ccc(Cl)cc1Br)oc1ccccc12 | 51%
O=C(CCC(=O)N1CC2CCCN2c2ccccc21)NCc1ccccc1F (stereo unspecified) | 131%
Cc1ccc(-c2cc(C(=O)NCCc3ccccc3)c3ccccc3n2)cc1C | 88%
CCN(Cc1ccccc1)Cc1c(O)ccc2oc(C)c(C(=O)Nc3ccc(C)cc3C)c12 | 33% (active)

SMILES | survival
COc1ccc(-c2noc(=O)n2Cc2ccccc2)cc1 | 75%
Cc1cc(C)cc(NC(=O)Cc2csc(C)n2)c1 | 39% (active)
CCN(CC)CCOC(=O)c1ccc(NC(=O)c2cc3c(s2)-c2ccccc2OC3)cc1 | -7% (active)
O=C(Nc1ccc2nc(SCC(=O)N3CCOCC3)sc2c1)c1ccc(Br)cc1 | 83%
O=c1oc2ccc3ccccc3c2cc1-c1nnc(Nc2ccccc2)s1 | 84%
Clc1ccc(CCNC(c2nnc(-c3ccccc3)o2)c2ccccc2Cl)cc1 (stereo unspecified) | -3% (active)
CNS(=O)(=O)c1cn(CC(=O)Nc2ccc(OC)c(Cl)c2)cc1S(=O)(=O)NC | 74%
COc1ccc(-n2nc(C(=O)N3CCCC(C)C3)c3c4ccccc4n(C)c3c2=O)cc1 (stereo unspecified) | 74%
CC(C)c1noc(-c2ccccc2OCC(=O)Nc2cccc([N+](=O)[O-])c2)n1 | 62%
O=C(CSc1nc(-c2cccs2)nc2cc(=O)[nH]n12)Nc1ccccc1F | 47% (active)
Cc1cc(C)c(NC(=O)C2CCN(c3nc4ccccc4[nH]3)CC2)c(C)c1 | 102%
COc1cccc(Nc2nnc(-c3cc4ccc(O)cc4oc3=O)s2)c1 | 85%
COc1ccc(N(Cc2nnc3n2CCCCC3)C(=O)Nc2cccc(C)c2)cc1Cl | 81%
CCc1cccc(NC(=O)c2ccc3c(=O)n4nc(Nc5ccccc5OC)sc4nc3c2)c1 | 74%
CCOc1ccc(NC(=O)c2cc3c(n(-c4ccc(OC)cc4)c2=O)CC(C)(C)CC3=O)cc1 | 60%
Cc1cccc(CNC(=O)CCCN2C(=O)COc3ccc(C)cc32)c1 | 112%
Cc1ccc(NC(=O)CCCn2c(=O)c3cccn3c3ccccc32)c(Cl)c1 | 51%
CC1=CCC(C(=O)Nc2nc3ccccc3s2)C(C(=O)O)C1 (stereo unspecified) | 49%
CCNC(=O)C1CCN(c2nc3ccccc3nc2C(F)(F)F)CC1 | 144%
O=S(=O)(c1ccc(OC(F)(F)F)cc1)N1CCC(c2nc3ccccc3s2)CC1 | 65%
Cc1cccc(Nc2cc(C)nc3nc(Cc4ccc(Cl)cc4)nn23)c1 | 36% (active)
COc1ccc(-n2c(-c3ccco3)nc3c(cnn3-c3ccc(C)cc3)c2=O)cc1 | 73%
